Source: PubChem (National Center for Advancing Translational Sciences (NCATS))
Hits are enriched below; roughly 7.5% of the tested compounds scored in any of these assays.
SMN2 splice enh – qHTS Assay for Enhancers of SMN2 Splice Variant Expression; HEK293 SMN2-luciferase splicing reporter, luminescence, 30-36 h; Potency, µM (highest dose often 46.1 µM), usual class: activators; 210,000 compounds, 2.8% hits; AID 1458, 2008; also: nearly all actives have a fitted effect of over 55% in size
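HEK293 cells carry an SMN2 minigene-luciferase reporter in which exon 7 inclusion puts luciferase in frame. Cells were seeded at 2000 cells/well, attached for 10-12 hours, then exposed to compounds for 30-36 hours at 37C before ONE-Glo luminescence.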
FLuc counter – qHTS profiling assay for firefly luciferase inhibitor/activator using purifed enzyme and Km concentrations of substrates (counterscreen for miR-21 project); 360,000 compounds, 6.9% hits; purified FLuc, Km substrates, luminescence inhibition; AID 588342, 2011; Potency, µM (series often up to 57.5 µM), actives largely listed as inhibitors; Luciferin 4-monooxygenase (Photinus pyralis), P08659; also: nearly all actives have a fitted effect of over 55% in size
Target sequence (P08659 whole entry, looked up): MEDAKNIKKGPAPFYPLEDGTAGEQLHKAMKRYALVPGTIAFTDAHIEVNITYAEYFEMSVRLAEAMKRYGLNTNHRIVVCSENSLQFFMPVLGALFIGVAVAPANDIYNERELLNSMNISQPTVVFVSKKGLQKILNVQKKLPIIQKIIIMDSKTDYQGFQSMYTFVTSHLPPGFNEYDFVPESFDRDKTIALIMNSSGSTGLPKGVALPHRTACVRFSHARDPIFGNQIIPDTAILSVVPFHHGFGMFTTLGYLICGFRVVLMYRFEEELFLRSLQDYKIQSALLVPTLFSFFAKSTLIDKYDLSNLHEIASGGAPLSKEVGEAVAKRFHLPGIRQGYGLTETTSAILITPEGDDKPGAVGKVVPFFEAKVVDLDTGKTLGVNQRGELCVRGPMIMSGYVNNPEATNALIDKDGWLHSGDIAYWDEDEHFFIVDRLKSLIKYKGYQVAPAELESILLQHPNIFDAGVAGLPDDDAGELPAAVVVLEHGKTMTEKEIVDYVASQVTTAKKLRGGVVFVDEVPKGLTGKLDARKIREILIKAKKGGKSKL
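Purified P. pyralis luciferase, 10 nM final, with Km-level 10 uM D-luciferin and 10 uM ATP in 50 mM Tris acetate pH 7.5, 10 mM Mg acetate, 0.01% Tween-20, 0.05% BSA; 6-point qHTS titration about 60 µM downward; luminescence read.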
Rab9 promoter act – qHTS Assay for Rab9 Promoter Activators. Potency, µM (series often up to 9.22 µM), hits mostly activators. Huh7 Rab9 promoter-luciferase reporter, luminescence, 24 h. AID 485297, 2010. 320,000 compounds, 2.8% hits; also: nearly all actives have a fitted effect of over 60% in size
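Steps: seed 1500 Huh7 Rab9-luc cells per well, rest 2 h at 37 °C; add compound in DMSO; incubate 24 h; add luciferase reagent, 10 min ambient; read luminescence.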
ELG1 genotoxic – qHTS screen for small molecules that induce genotoxicity in human embryonic kidney (HEK293T) cells expressing luciferase-tagged ELG1; HEK293T ELG1-luciferase reporter, luminescence, 16 h; Potency, µM (highest dose often 46 µM), most hits filed as activators; 330,000 compounds, 1.3% hits; AID 504466, 2011; also: nearly all actives have a fitted effect of over 60% in size
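Luminescence read-out: rising ELG1-luciferase signal, reflecting elevated ELG1 protein under genetic stress, flags genotoxic compounds. Cells were treated for 16 hr at 37 °C before ONE-Glo detection.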
NPC1 promoter act – qHTS Assay for NPC1 Promoter Activators. Huh7 NPC1 promoter luciferase reporter, 24 h. Potency, µM (titrated, usually from 9.22 µM), hits mostly activators. 320,000 compounds, 2.4% hits. AID 485313, 2010; also: nearly all actives have a fitted effect of over 60% in size
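Quantitative HTS used a cell-based reporter: Huh7 cells stably bearing the NPC1 promoter upstream of luciferase were treated with compounds for 24 h, and promoter activation was read as luminescence.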
Luc counter – Counterscreen for Luciferase (Kinase-Glo TM) Inhibition. Kinase-Glo luciferase, ATP luminescence, 8 min. Potency, µM (top dose mostly 38.3 µM), most hits filed as inhibitors. Luciferin 4-monooxygenase (Photuris pensylvanica), Q27757. 200,000 compounds, 0.28% hits. AID 1379, 2008; also: nearly all actives have a fitted effect of over 60% in size
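Compound is pinned into ATP-containing buffer (10 uM ATP, imidazole pH 7.2, 7 mM MgCl2). Kinase-Glo luciferase reagent is then added. Light output is recorded following an 8-min room-temperature incubation.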
A number is an active result; 0 = inactive; ? = inconclusive; - = no result given. Calls follow the shape of the dose curve; as a rule, active = well fitted curve in the direction sought with a large enough effect; inconclusive = small, poorly fitted or top-dose-only effect, or another doubt; inactive = no such curve, though single readings can be large; an effect the other way counts as inactive or inconclusive.

SMILES	SMN2 splice enh	FLuc counter	Rab9 promoter act	ELG1 genotoxic	NPC1 promoter act	Luc counter
CCC1CN(C(=O)N2CCC(C(=O)NCc3ccccc3F)CC2)c2ccccc2O1 (stereo not drawn)	-	0	-	-	-	-
O=C(O)C1CCCCC1C(=O)Nc1ccc(S(=O)(=O)N2CCCC2)cc1 (stereo not drawn)	-	0	0	0	0	-
Cc1cccc(COc2ccccc2C(=O)NC2CCC(O)CC2)c1 (stereo not drawn)	-	0	0	0	0	-
COc1ccc2nc(/N=C/c3c(C)[nH]n(-c4ccc(C)cc4)c3=O)sc2c1	?	7.6µM	0	0	0	10µM
COc1cc(C=C(c2nc3ccccc3s2)c2nc3ccccc3s2)cc(OC)c1O	0	15.1µM	0	0	0	0
CCCSc1cc(N2CCOCC2)nc(-c2ccccc2Cl)n1	0	0	0	0	0	0
Cc1cc2nc(-c3ccc(SCC(=O)N4CCc5ccccc54)nc3)[nH]c2cc1C	2.5µM	0.13µM	0.5µM	?	1.1µM	0
C(=C\c1ccco1)/c1nc2ccccc2[nH]1	-	1.9µM	0.63µM	?	3.5µM	13µM
Cc1cc(N2CCCCC2)nc2ccc(NC(=O)/C=C/c3ccccc3Cl)cc12	0	0	-	-	-	-
COC(=O)c1sc(NC(=S)NC(=O)c2cccc(C)c2)nc1C	0	?	?	?	0	0
CC(C)c1ccc(/C=C/c2ccc(=O)n(C)n2)cc1	11µM	4.8µM	1.8µM	10µM	2.2µM	0
Cc1ccc(C)c(NC(=S)c2ccccn2)c1	0	16.9µM	0	0	0	0
Cn1c(-c2ccc(F)c(F)c2)cc2onc(-c3ccccc3)c2c1=O	-	1.35µM	1.12µM	2.31µM	0.794µM	-
COc1ccc(C(=O)Nc2nc3c(s2)CCCC3)cc1Cl	-	2.4µM	-	-	-	-
CCn1c(COc2ccccc2C)nc2ccccc21	?	11µM	0	?	0	0
CC(/C=N/NC(=O)c1cc(C2CC2)[nH]n1)=C\c1ccccc1	-	?	0	0	0	-
Cc1ccc(N=Nc2c(O)n(CN3CCOCC3)c3ccccc23)cc1	22µM	2.7µM	0.4µM	3.7µM	1.4µM	0
C(=N\N=C\c1ccccn1)/c1ccccn1	-	12µM	0	0	0	-
COc1ccccc1C1Nc2c(sc3nc(C)cc(C)c23)C(=O)N1c1ccccc1 (stereo not drawn)	13µM	?	-	-	-	-
Cc1cc(C)nc(NC(=O)/C=C/c2ccccc2Cl)c1	13µM	3µM	?	?	?	0
Cc1ccc(N=Cc2c(C)[nH]n(-c3nc4ccccc4[nH]3)c2=O)cc1	0	6.7µM	?	0	?	5µM
CC1(C)CC(=O)c2c(O)cc(OCC(=O)N3CCN(c4ccc(F)cc4)CC3)cc2O1	-	21µM	0	0	0	-
CN1CCN(C(=O)CCCN2C(=O)/C(=C/c3ccc(Cl)cc3)SC2=S)CC1	-	0	0	0	0	-
COc1cc2nc(Nc3cccc(F)c3)nc(N)c2cc1OC	0	?	0	0	0	-
COc1ccc(S(=O)(=O)NC2CC(=O)N(c3ccc4c(c3)OCCO4)C2)cc1 (stereo not drawn)	-	0	0	0	0	-
SMILES	SMN2 splice enh	FLuc counter	Rab9 promoter act	ELG1 genotoxic	NPC1 promoter act	Luc counter
COc1cc(C2CC(=O)Nc3cc4c(cc32)OCCO4)cc(OC)c1O (stereo not drawn)	0	0	-	-	-	-
Cc1ccc2nc(NC(=O)COC(=O)c3ccco3)sc2c1	0	13.5µM	-	-	-	0
O=C(O)[C@H](Cc1ccccc1)NC(=O)N1CCN(c2cccc(C(F)(F)F)c2)CC1	-	0	0	0	0	-
COc1ccccc1OCc1cc(-c2ccccc2)no1	13µM	9.5µM	2.5µM	?	3.5µM	0
C/C(=N\Nc1ccccn1)c1ccc2c(c1)OCO2	-	21.3µM	3.16µM	?	?	0
O=C(CCSc1ccccc1)N1CCN(c2ccccc2)CC1	22µM	19µM	2.8µM	?	2.8µM	0
COc1ccc(C(=O)Nc2ccc(Cl)c(Cl)c2)c(OC)n1	3.2µM	0.95µM	?	?	0	0
COc1ccc(C(=O)NC(C(=O)N2CCc3ccccc32)C(C)C)cc1 (stereo not drawn)	-	0	0	0	0	0
O=C(Nc1nnc(-c2ccc(Br)cc2)o1)c1ccco1	-	2.7µM	?	0	0	-
COc1cc(CNc2ccc(N3CCCC3)cc2)ccc1OCc1ccccc1	0	6.01µM	0	?	0	0
Cc1ccc(N2C(=O)CSC23C(=O)N(CC(=O)Nc2ccc(C)cc2C)c2ccccc23)cc1 (stereo not drawn)	-	0	-	-	-	-
COC(=O)c1cc(Cl)c(NC(=O)/C=C/c2ccc(OC)cc2)cc1OC	0	0	0	0	0	0
COC(=O)c1cccc(NC(=O)c2cnccn2)c1	-	0	?	0	0	-
COCCNC(=S)NNC(=O)c1cc(C2CC2)nc2ccccc12	-	12µM	0	0	0	-
COc1ccc(Nc2nc(N)c3cc(OC)c(OC)cc3n2)cc1	0	15.1µM	-	-	-	-
CCN1C(=O)c2ccc(C(=O)Nc3nccs3)cc2C1=O	0	?	0	0	0	0
CCCCc1nc2cc(C(=O)N(C)CCc3cn[nH]c3)ccc2o1	-	?	0	0	0	-
COC(=O)c1ccc(NC(=O)CC2C(=O)N(c3cccc(OC)c3)C(=O)N2Cc2cccc(OC)c2)cc1 (stereo not drawn)	-	0	-	-	-	-
COc1ccc(CCN2C(=O)CSC2=Nc2ccc(C(C)C)cc2)cc1OC	-	0	0	0	0	-
Cc1nn(CC(=O)NCC(C)c2ccccc2)c(=O)c2cc3ccccc3n12 (stereo not drawn)	0	0	-	-	-	-
O=C(/C=C/c1c(Cl)cccc1Cl)NCc1ccco1	0	0	?	0	0	0
Nc1nc(C2CCOCC2)cs1	-	0	0	0	0	-
O=C(Nc1ccc(-c2nc3cc(Cl)ccc3o2)cc1)C1CCCO1 (stereo not drawn)	2.8µM	1.2µM	0.5µM	18µM	0.79µM	0
CN1CCN(NC(=S)NC2CCCC2)CC1	0	0	0	0	0	0
COc1ccc(OC(=O)N2CCOCC2)cc1	-	0	0	0	0	-
CC1(c2ccccc2)NC(=O)N(CC(=O)Nc2cccc(/C=C/c3ccccn3)c2)C1=O (stereo not drawn)	-	19µM	0	0	0	-
CCOC(=O)N1CCc2c(sc3c2c(=O)n(Cc2ccccc2)c(=O)n3CC(=O)Nc2ccc(F)cc2)C1	0	0	-	-	-	-
